Results from PubChem BioAssay (NCATS).
For some of these results: Entries with a potency or affinity are not part of this list. Activity calls are given as the source filed them. The rule behind the calls is not given here.

Experiments:
[1] = qHTS profiling of the MIPE4 collection as inhibitors of Plasmodium falciparum (DD2) proliferation (AID 743345); conditions: P. falciparum Dd2 in erythrocytes, SYBR Green DNA, 72 h; at 28.5 µM (top of the series)
Procedure, shortened: (§1)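 Erythrocytes infected with P. falciparum (0.3% parasitemia, 2.5% hematocrit) incubated with compounds 72 h at 37 C, 5% CO2. Lysis with saponin/Triton buffer containing SYBR Green I, overnight at room temperature in the dark; DNA fluorescence (485/535 nm) normalised to 0.29 uM artemisinin and DMSO.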

[2] = qHTS profiling of the MIPE4 collection as inhibitors of Plasmodium falciparum (DD2) proliferation (Rep 2) (AID 743346); conditions: P. falciparum Dd2 in erythrocytes, SYBR Green DNA, 72 h; at 28.5 µM (top of the series)
Procedure, shortened: as §1

[3] = qHTS profiling of the MIPE4 collection as inhibitors of Plasmodium falciparum (HB3) proliferation (AID 743347);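 note: plate controls were DMSO vehicle wells for no effect and artemisinin wells for full effect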; conditions: P. falciparum HB3 in erythrocytes, SYBR Green DNA, 72 h; at 28.5 µM (top of the series)
Procedure, shortened: as §1

[4] = Ebola virus entry assay, green fluorescence channel
[5] = Ebola virus entry assay, blue channel fluorescence
[6] = Ebola virus entry assay, ratio channel
[7] = Ebola virus entry assay, green channel fluorescence
[8] = Ebola virus entry assay, reporter ratio channel; Channel type: primary
[9] = Ebola virus entry assay, blue channel (ratio component)
Throughout, for efficacy: 0% is about no effect.

NC(N)=NC(=O)c1nc(Cl)c(N)nc1N
94%: parasite growth remaining, % of DMSO control (lower = more inhibition) [1]
87.1%: growth, % of control [3]
111%: parasite growth, % of control (lower = inhibition) [2]
inactive: efficacy [4] -17.5% | outcome [5] | outcome [6] | outcome [7] | outcome [8] | outcome [9]

CC(C)=C[C@@H]1[C@@H](C(=O)OCc2coc(Cc3ccccc3)c2)C1(C)C
inactive: efficacy [4] 20% | outcome [5] | outcome [6] | outcome [7] | outcome [8] | outcome [9]

Cc1cc(C2CCCCC2)n(O)c(=O)c1
inactive: efficacy [4] 53.2% | outcome [6]
active: AC50 [5] 39.8 µM | AC50 [8] 39.8 µM

C#C[C@]1(OC(C)=O)CC[C@H]2[C@@H]3CCC4=C[C@@H](OC(C)=O)CC[C@@H]4[C@H]3CC[C@@]21C
inactive: efficacy [4] -36.9% | outcome [5] | outcome [6] | outcome [7] | outcome [8] | outcome [9]

O=C(O)CCc1nc(-c2ccccc2)c(-c2ccccc2)o1
inactive: efficacy [4] 18.2% | outcome [5] | outcome [6] | outcome [7] | outcome [8] | outcome [9]

CN(C(=O)c1c(O)c2ccccc2n(C)c1=O)c1ccccc1
inactive: efficacy [4] -16% | outcome [5] | outcome [6] | outcome [7] | outcome [8] | outcome [9]
